From PubChem BioAssay (NCATS) come the findings set out here.

Several values for one entry are separate records, joined by “and”; a condition that tells them apart may be missing. Identical values can stand only once. Inconclusive results are not listed. Unmarked numbers belong to inactive results. Activity calls are given as the source filed them. Calls come from the whole dose curve; as a rule, active = well fitted curve in the direction sought with a large enough effect; inconclusive = small, poorly fitted or top-dose-only effect, or another doubt; inactive = no such curve, though single readings can be large; an effect the other way counts as inactive or inconclusive.

Assay [1] is described as follows: qHTS Assay for Identifying Gametocytocidal Compounds (AID 743244).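 For max response: actives lower the fluorescent signal which means gametocytes are killed.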 The following applies: P. falciparum 3D7 stage III-V gametocytes, alamarBlue, 72 h; max response: active compounds read low. The essentials:
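Stage III-V P. falciparum 3D7 gametocytes, 20,000 per well, were exposed to compounds for 72 h at 37C, 5% CO2. AlamarBlue was then added for 24 h and viability was read as fluorescence at Ex 525/Em 598 nm.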
In general terms: qHTS replaces the single test concentration by a dilution series.

The nature of assay [2]: qHTS assay to identify small molecule inhibitors of chordoma cells - UCH-1 (AID 1259355). For Potency: series mostly up to about 46 µM. Note: nearly all actives have a fitted effect of over 55% in size. The essentials: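 Screening used approved and investigational drugs in 15-point titration against 800 seeded cells per well. A fixed combination of auranofin with camptothecin, doxorubicin, rubitecan and topotecan followed compound addition, and growth was scored by CellTiter-Glo after 48hr.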

The nature of assay [3]: qHTS assay to identify small molecule inhibitors of chordoma cells - UCH-2 (AID 1259356).
% is set by controls: 0 for no effect and ±100 for the full control effect; potency is the fitted concentration of half-maximal effect.

As for `NCC(O)CC(=O)O` (stereo not drawn), the max response in assay [1] is 10.8%. Besides, the Potency entry in assay [2] and in assay [3] was “inactive” throughout.
`CN1CCN(C(c2ccccc2)c2ccc(Cl)cc2)CC1` (stereo not drawn): the max response in assay [1] was 1.98%. Besides, the Potency entry in assay [2] and in assay [3] was “inactive” throughout.
Consider `CC(O)[C@@H]1NC(=O)[C@H](Cc2ccccc2)NC(=O)[C@H](C(C)O)NC(=O)[C@H](CCCCN)NC(=O)[C@H](Cc2c[nH]c3ccccc23)NC(=O)[C@H](Cc2ccccc2)NC(=O)[C@H](Cc2ccccc2)NC(=O)[C@H](CC(N)=O)NC(=O)[C@H](CCCCN)NC(=O)[C@@H](NC(=O)CNC(=O)[C@H](C)N)CSSC[C@@H](C(=O)O)NC(=O)[C@H](CO)NC1=O` (stereo partly drawn), for which the max response in assay [1] is 1.43%. The Potency result in assay [2] and in assay [3] was “inactive” in each case.
`C=N[C@@H](C(=O)N[C@@H]1C(=O)N2[C@@H]1SC(C)(C)[C@@H]2C(=O)O)c1ccccc1`: the max response in assay [1] is -0.476%. Besides, the Potency result in assay [2] and in assay [3] was “inactive” each time.
For `CCCCCCCCCCCCCCCCOCCOCCOCCOCCOCCOCCOCCOCCOCCOCCOCCOCCOCCOCCOCCOCCOCCOCCOCCOCCO`, in assay [1], the max response was -3.08%. Further, the Potency in assay [2] is 35.5 µM (active). Moreover, in assay [3], the Potency entry was “inactive”.
On to `O=C[C@H](O)[C@@H](O)[C@@H](O)[C@H](O)CO`, for which the max response in assay [1] is -6.65%. For the same compound, the Potency result in assay [2] and in assay [3] was “inactive” throughout.
For the compound `CC(C)[C@@H](N)C(=O)O`, the max response in assay [1] was 7.16%. In addition, the Potency result in assay [2] and in assay [3] was “inactive” throughout.
As to `NCCCC[C@H](N)C(=O)O`, the max response in assay [1] was 5.86%. The Potency result in assay [2] and in assay [3] was “inactive” each time.
As for `COc1ccc2c(=O)c(C)c(-c3ccccc3)oc2c1CN(C)C`, the max response in assay [1] is 1.87%. In addition, the Potency result in assay [2] and in assay [3] was “inactive” each time.
With `CCC(O)c1ccccc1` (stereo not drawn), in assay [1], the max response is 11%. Moreover, the Potency entry in assay [2] and in assay [3] was “inactive” in each case.
Take `[O]=[Bi][O][Bi]=[O]`: the max response in assay [1] was 11.3%. Besides, the Potency result in assay [2] and in assay [3] was “inactive” throughout.
Consider `COc1ccc([C@@H]2CC(=O)c3c(O)cc(O[C@@H]4O[C@H](CO[C@@H]5O[C@@H](C)[C@H](O)[C@@H](O)[C@H]5O)[C@@H](O)[C@H](O)[C@H]4O)cc3O2)cc1O`, for which, in assay [1], the max response is 22.8%. The Potency result in assay [2] and in assay [3] was “inactive” in each case.
On to `COc1ccc2nc(NC(=O)Nc3ccccc3)sc2c1`, for which the max response in assay [1] is -0.997%. The Potency result in assay [2] and in assay [3] was “inactive” in each case.
As to `CC12CCC(C[N+](C)(CCC[N+](C)(C)C)C1)C2(C)C` (stereo not drawn), the max response in assay [1] is -4.18%. Moreover, the Potency entry in assay [2] and in assay [3] was “inactive” throughout.
Take `COC(=O)CCC[N+](C)(C)C`: in assay [1], the max response was -8.11%. Moreover, the Potency entry in assay [2] and in assay [3] was “inactive” throughout.
For the compound `C=CCCCCCCCCC(=O)OC`, the max response in assay [1] was 16.7%. Also, the Potency result in assay [2] and in assay [3] was “inactive” in each case.
As for `CS(=O)(=O)OCC(O)C(O)COS(C)(=O)=O` (stereo not drawn), in assay [1], the max response was -2.1%. In addition, the Potency result in assay [2] and in assay [3] was “inactive” each time.
Turning to `CCCCCCCCCCCC(=O)N(CCO)CCO`, in assay [1], the max response is 11.9%. Further, the Potency entry in assay [2] and in assay [3] was “inactive” each time.
With `OC1OC[C@@H](O)[C@H](O)[C@@H]1O` (stereo partly drawn), the max response in assay [1] is 7.58%. The Potency result in assay [2] and in assay [3] was “inactive” each time.
`O=P(O)(O)OP(=O)(O)OP(=O)(O)O`: the max response in assay [1] was 1.26%. For the same compound, the Potency result in assay [2] and in assay [3] was “inactive” throughout.
As to `NC(=O)OC[C@@H]1[C@H](NC(=O)/C(=N\OCC(=O)O)c2csc(N)n2)C(=O)N1S(=O)(=O)O`, the max response in assay [1] is -1.55%. Further, the Potency result in assay [2] and in assay [3] was “inactive” throughout.
For the compound `CCOC(=O)c1cc(-c2ccccc2)nc2ccc(C)cc12`, in assay [1], the max response was -3.36%. The Potency result in assay [2] and in assay [3] was “inactive” in each case.
For `COc1ccc(-c2noc(CC(=O)O)c2-c2ccc(OC)cc2)cc1`, the max response in assay [1] is 49.9%. The Potency result in assay [2] and in assay [3] was “inactive” in each case.
With `CC(C)CCC[C@@H](C)[C@H]1CC(=O)C2=C3CC[C@H]4C[C@@H](O)CC[C@]4(C)[C@H]3CC[C@@]21C`, the max response in assay [1] was 5.28%. The Potency result in assay [2] and in assay [3] was “inactive” throughout.
Turning to `CNCC(O)c1ccc(OC(=O)C(C)(C)C)c(OC(=O)C(C)(C)C)c1` (stereo not drawn), the max response in assay [1] was -11.6%. The Potency entry in assay [2] and in assay [3] was “inactive” throughout.
Regarding `CN=C1C=CC(=C(c2ccc(N(C)C)cc2)c2ccc(N(C)C)cc2)C=C1`, the Potency is 3.55 µM (active) in assay [1], 15.8 µM (active) in assay [2] and 9.2 µM (active) in assay [3].
Regarding `C[C@H](N)C(=O)N[C@@H](C)P(=O)(O)O`, the max response in assay [1] is 2.87%. The Potency entry in assay [2] and in assay [3] was “inactive” in each case.
With `Nc1nc(=O)n([C@@H]2CS[C@H](CO)O2)cc1F`, the max response in assay [1] was 4.32%. Besides, the Potency result in assay [2] and in assay [3] was “inactive” each time.
As for `C[C@H](CCCC(C)(C)O)[C@H]1CC[C@H]2[C@@H]3CC=C4C[C@@H](O)CC[C@]4(C)[C@H]3CC[C@]12C`, the max response in assay [1] is -7.2%. For the same compound, the Potency result in assay [2] and in assay [3] was “inactive” throughout.
On to `O=[N+]([O-])c1c(Cl)cccc1-c1c[nH]cc1Cl`, for which, in assay [1], the max response is 0.263%. Moreover, the Potency result in assay [2] and in assay [3] was “inactive” each time.
Take `COc1cc2c(cc1OC)[C@@H](Cc1cc(OC)c(OC)c(OC)c1)[N+](C)(CCCOC(=O)CC/C=C/CCC(=O)OCCC[N+]1(C)CCc3cc(OC)c(OC)cc3[C@H]1Cc1cc(OC)c(OC)c(OC)c1)CC2` (stereo partly drawn): the max response in assay [1] was 7.25% and 6.59%. Also, the Potency entry in assay [2] and in assay [3] was “inactive” each time.
